# From PubChem BioAssay (NCI)
# This is part of a sample that, as a whole, favours compounds with a hit. Of some 79,000 tested, about 15% had one in any assay. Values without a mark were called inactive. Activity calls are given as the source filed them. Cut-off read from the data, not from the text of the source: active = growth inhibition above about 70%; inactive = the rest.
# Columns and labels:
# [1] = NCI Yeast Anticancer Drug Screen. Data for the rad50 strain (AID 155);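 note: 0% = growth of vehicle-only cultures of the same strain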; conditions: S. cerevisiae rad50 strain growth inhibition, hits give high values
# How it was run: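 Readout: growth inhibition relative to vehicle-treated cultures. Compound exposure was carried out in a genetically defined yeast strain deficient in DNA damage repair.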
# [2] = NCI Yeast Anticancer Drug Screen. Data for the mec2-1 strain (AID 157); conditions: S. cerevisiae mec2-1 strain, hits give high values
# How it was run: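 Strain: mec2-1 (DNA repair/cell cycle alteration). Compound exposure, then growth measured; inhibition expressed relative to vehicle.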
# [3] = NCI Yeast Anticancer Drug Screen. Data for the sgs1 mgt1 strain (AID 161);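 note: 0% = growth of cultures given vehicle only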; conditions: S. cerevisiae sgs1 mgt1 strain, hits give high values
# How it was run: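 Test agents were incubated with a DNA-repair-mutant yeast strain. Growth was then read and compared against vehicle-treated controls.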
# [4] = NCI Yeast Anticancer Drug Screen. Data for the cln2 rad14 strain (AID 165);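 note: 0% = growth equal to vehicle treated cultures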; conditions: S. cerevisiae cln2 rad14 strain, hits give high values
# How it was run: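 Compounds are applied to the cln2 rad14 yeast strain, and growth is then compared with that of vehicle-treated cultures to give inhibition.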
# [5] = NCI Yeast Anticancer Drug Screen. Data for the bub3 strain (AID 167); conditions: S. cerevisiae bub3 mutant strain, hits give high values
# How it was run: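 Readout: yeast growth inhibition, expressed relative to vehicle-only wells. The test organism is a mutant strain from a panel with lesions in DNA repair or checkpoint genes.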
# [6] = NCI Yeast Anticancer Drug Screen. Data for the mlh1 rad18 strain (AID 175); conditions: S. cerevisiae mlh1 rad18 strain growth inhibition, hits give high values
# How it was run: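 Read-out is yeast growth inhibition, calculated against vehicle-only controls. The compound was applied to a strain engineered with DNA damage repair alterations.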
# [7] = at 5.0 µM (retest, dose inferred, filed as 0.5)
# [8] = at 50.0 µM (retest, dose inferred, filed as 5.0)
SMILES,"growth inhibition [1, 7]","growth inhibition [1, 8]",growth inhibition ([1]; at 50.0 µM),"growth inhibition [2, 7]","growth inhibition [2, 8]",growth inhibition ([2]; at 50.0 µM),"growth inhibition [3, 7]","growth inhibition [3, 8]",growth inhibition ([3]; at 50.0 µM),"growth inhibition [4, 7]","growth inhibition [4, 8]",growth inhibition ([4]; at 50.0 µM),"growth inhibition [5, 7]","growth inhibition [5, 8]",growth inhibition ([5]; at 50.0 µM),"growth inhibition [6, 7]","growth inhibition [6, 8]",growth inhibition ([6]; at 50.0 µM)
S=C1NCCNC(=S)SS1,40%,97% (active),93% (active),8%,99% (active),77.6% (active),15%,97% (active),48.5%,7%,98% (active),20.2%,10%,99% (active),98.8% (active),14%,99% (active),44.5%
CC1(C)C2CCC1(CS(=O)O)C(=O)C2.[Ag] (configuration not stated),99% (active),99% (active),99.2% (active),100% (active),99% (active),99.5% (active),100% (active),99% (active),99.5% (active),99% (active),99% (active),98.7% (active),99% (active),99% (active),99.5% (active),100% (active),99% (active),99.6% (active)
O=[N+]([O-])c1cccc(F)c1O,5%,87% (active),52.5%,6%,79% (active),33.1%,6%,78% (active),42.5%,6%,65%,0.25%,0%,73% (active),11.3%,0%,89% (active),78.3% (active)
Cc1ccc(-c2n[nH]c(=O)n2/N=C\c2ccccc2)cc1,21%,38%,40.9%,18%,25%,21.9%,28%,39%,50.1%,12%,31%,15.2%,4%,23%,23%,17%,44%,59%
[Pt].c1ccc([PH+](CC[PH+](CC[PH+](c2ccccc2)c2ccccc2)CC[PH+](c2ccccc2)c2ccccc2)c2ccccc2)cc1,54%,96% (active),89.8% (active),97% (active),98% (active),90.7% (active),28%,97% (active),91.7% (active),27%,97% (active),89.3% (active),93% (active),97% (active),89.8% (active),68%,97% (active),88.7% (active)
CC(C)Cc1ccc(C(C)/C=C2\CCC(CN3CCCCC3)C2=O)cc1 (configuration not stated),93% (active),98% (active),92.3% (active),90% (active),99% (active),94.2% (active),84% (active),98% (active),94.2% (active),80% (active),99% (active),92.7% (active),98% (active),98% (active),93.2% (active),94% (active),98% (active),89.6% (active)
CCC[CH2][Sn]([CH2]CCC)([O]C(=O)c1cc(F)ccc1F)[O][Sn]([CH2]CCC)([CH2]CCC)[O]C(=O)c1cc(F)ccc1F,83% (active),94% (active),65.3%,87% (active),97% (active),69.3%,85% (active),96% (active),63.2%,74% (active),90% (active),57.5%,93% (active),97% (active),81% (active),89% (active),96% (active),85.9% (active)
CCN(CC)C(=O)N1CCN(c2cccc(Cl)c2)CC1,4%,58%,74% (active),0%,84% (active),91.2% (active),5%,85% (active),90.2% (active),1%,50%,93% (active),4%,73% (active),85.7% (active),2%,76% (active),90.6% (active)
CCCCCCCCCCCC[n+]1ccc(C)cc1,33%,99% (active),98.2% (active),76% (active),100% (active),99.2% (active),33%,99% (active),99% (active),20%,99% (active),96.8% (active),80% (active),99% (active),98.9% (active),18%,99% (active),98.3% (active)
